# This is one part of a sample in which hits are shown more often than they occur.
# FAK blocker = blocks human focal adhesion kinase activity. actives 0.84% (n = 97,000). biochemical FAK kinase activity assay. inhibition, %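 (tested at 7 µM)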. Q05397; in the data active = inhibition above about 19%;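 also: 0% = DMSO and 100% = reference compound high control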
# CD11b adhes inh = blocks human CD11b/CD18 adhesion to fibrinogen; K562 CD11b/CD18 adhesion to fibrinogen, ATPlite luminescence; Mn2+ added to activate the integrin; inhibition, % at 10 µM; actives 0.54% (n = 93,000);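 active = primary inhibition of 50% or more at 10 µM, then 40% or more on retest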
# Pyk2 oligo antag = blocks oligomerization of human Pyk2 in cells; actives 0.83% (n = 99,000); z-score (the deposit names both 25 µM and 10 µM); Q293 cells, Pyk2 FERM NanoBiT luminescence; hits give low values; Q14289;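 active = Z-score of -3 or lower, scaled per plate to the spread of control and sample wells; inactive = z-score above -3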;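 also: negative z-score means lost luminescence so less FERM oligomerization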
# CD11b adhes enh = CD11b/CD18-fibrinogen binding enhancement. K562 CD11b/CD18 adhesion to fibrinogen, ATPlite luminescence. activation, % at 10 µM. actives 0.07% (n = 93,000);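 active = 10 µM primary screen giving 50% or more activity, confirmed by 40% or more on retest at that dose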
# D1 mod = allosterically modulates the human D1 dopamine receptor | P21728 | HEK293 D1, CRE-luciferase, dopamine EC30 potentiation; actives deviate in either direction | B-score at 10 µM | actives 5.9% (n = 58,000);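 active = luminescence count or its row- and column-corrected plate score outside the 99.7% band of the plate's sample wells, on either side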
# hDAT+cocaine = human DAT dopamine uptake with cocaine, either direction | Q01959 | LLC-PK1 hDAT cells, [14C]-dopamine uptake with cocaine IC80; actives deviate in either direction | B-score at 10 µM | actives 1.3% (n = 110,000) | AID 449768;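 active = Z score or B-score, a plate-position-corrected score, falls beyond the plate's 99.7% confidence bounds, in either direction; inactive = both scores lie inside the 99.7% bounds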;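 also: scored against the spread of the other compound wells on the same plate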
# * marks the source's active call; other numbers are inactive results; / = not tested or not shown; ! = repeats disagree.
SMILES,FAK blocker,CD11b adhes inh,Pyk2 oligo antag,CD11b adhes enh,D1 mod,hDAT+cocaine
O=C1NC[C@H](c2ccccc2)N(CCc2cccc(F)c2)C1=O,/,/,/,/,/,0.094
CC(C)Oc1ccc(/C=N/NC(=O)C(CSCc2ccccc2)NC(=O)c2ccc([N+](=O)[O-])cc2)cc1 (configuration not stated),11,/,0.64,/,/,-6*
Cc1c(C(=O)OCCOc2ccccc2)[nH]c2c1C(=O)CCC2,0,25,0.29,-1,-3.8*,1.1
Cc1c(C(=O)c2ccc(Cl)cc2Cl)cnc2cc3c(cc12)OCO3,0,/,1.1,/,/,-8.5*
Cc1ccccc1OCCCN1CCCC1,-1,/,0.3,/,-0.96,-0.35
Oc1oc(-c2ccccc2)nc1C=Nc1ccccc1,5,/,0.66,/,/,0.25
O=C(c1cc(-c2cccc(O)c2)on1)N1CCCCC1,/,-4,/,1,-4.8*,1.2
c1ccc(CN2CCN(c3nc(-c4ccccc4)nc4ccccc34)CC2)cc1,0,1,-0.51,2,/,-0.099
COCCNS(=O)(=O)c1cccc2cccnc12,/,-19,/,2,-1.1,-2.7*
O=C1C2CC=CCC2C(=O)N1c1ccc(Cc2ccncc2)cc1 (configuration not stated),-5,/,1.8,/,-0.6,-1.4
Cc1ccccc1NC(=O)CSc1nc(N)c(C#N)c(-c2cccs2)c1C#N,-24,-10,-3.7*,25,3.4,0.077
O=C1CC(SC(=Nc2ccccc2)Nc2ccccc2)C(=O)N1c1cccc2ccccc12 (configuration not stated),-9,/,-3*,/,/,0.79
COc1ccc(C2C3=C(CC(C)(C)CC3=O)Oc3ncn(Cc4ccccc4)c(=N)c32)cc1 (configuration not stated),-1,8,-3.7*,6,/,1.3
Cc1ccccc1OC(=O)n1c(=S)oc2cc(Cl)ccc21,-1,-3,1.4,-1,/,0.61
Cc1ccc(C(=O)NNC(=O)C2CCCN(c3ncccn3)C2)cc1 (configuration not stated),-3,/,-0.32,/,/,6.6*
CC(O)CNc1nc2ccccc2n1-c1ncnc2sc3c(c12)CCC3 (configuration not stated),3,42,0.48,-5,0.44,2.8*
CC(=O)Nc1ccc(-c2nnc(SCc3c(C)cc(C)cc3C)n2C)cc1,0,19,-1.1,2,/,0.69
CSc1oc(-c2ccco2)nc1S(=O)(=O)c1ccccc1,3,-18,/,-4,/,-1.5
Cc1cccc(NC(=O)c2ccc(S(=O)(=O)N(C)C)cc2)c1,-1,-39,/,2,-1.2,3.1*
CCOC(=O)C1CCCN(c2nc3ccccc3nc2C(C#N)C(=O)OCCOC)C1 (configuration not stated),/,5,-0.98,2,2,1.3
CC(NS(=O)(=O)c1ccc(Br)cc1)C(c1cccs1)N1CCOCC1 (configuration not stated),/,/,/,/,/,0.75
O=C(C1=C[C@H](C2CCCCC2)C[C@H](OCCCCO)O1)N1CCN(Cc2ccc3c(c2)OCO3)CC1,/,/,/,/,/,2.2*
Cc1cccc(NC(=O)CSc2nc3ccc(NC(=O)CSc4nnnn4-c4ccccc4)cc3s2)c1C,-4,-1,/,24,/,/
O=C(C1=C[C@@H](C2CCCCC2)C[C@@H](OCCCCO)O1)N1CCOCC1,/,/,/,/,/,-0.35
Cc1nn(-c2ccccc2)c(C)c1C(=O)OCC(=O)N1CC(=O)Nc2ccccc21,-1,0,1.2,-2,-0.37,/
SMILES,FAK blocker,CD11b adhes inh,Pyk2 oligo antag,CD11b adhes enh,D1 mod,hDAT+cocaine
COc1cccc(-c2ccc(=O)n(CC(=O)Nc3cc4c(cc3NC(C)=O)OCCO4)n2)c1,3,8,-0.88,5,-0.33,0.45
CC(=O)C1=NN(c2ccccc2)C2(S1)S/C(=C\c1ccccc1)C(=O)N2c1ccccc1 (configuration not stated),0,0,-1.4,-2,/,0.76
Cc1ccc(C(=O)Nc2ccc3c(c2)CCC3)o1,/,-20,0.27,-6,-3.5,1.4
O=S(=O)(c1ccc(OCC(O)CN2CCc3ccccc3C2)cc1)N1CCOCC1 (configuration not stated),-6,-11,-0.43,2,0.046,0.044
CCOC(=O)c1cnc2c(-c3ccccc3)c(C)nn2c1N,-2,-7,0.45,-3,-0.82,0.13
COCc1cc(C)nc(NCCO)c1C#N,-1,12,0.56,-5,/,-0.46

# Bioassay records as filed in PubChem.
